Source: PubChem
TNF necrop inh – inhibitors of TNF-alpha induced necroptosis in Jurkat FADD-/- cells; Jurkat FADD-/- TNF necroptosis rescue, ATP luminescence, 24 h; 0 = TNF only, 100 = no-TNF cells; activation (protection from cell death), % at 10 µM; hit rate 0.068% among 220,000; AID 463075;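 active = activation, meaning protection from cell death, of at least 50% relative to plate controls; inactive = activation below 50%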;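 also: necroptosis triggered by 40 ng/mL TNF-alpha added together with compound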
HSF-1 act – increases HSF-1 driven luciferase reporter signal. NIH3T3-HGL HSF-1 luciferase reporter, MG132, 8 h; 100% = twice DMSO control signal. activation, % at 9 µM. hit rate 1.7% among 300,000. AID 504408;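 active = mean replicate activation of at least 50% with a set share of replicates each reaching 50%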;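 also: 0% = median of the neutral control wells and 100% = twice that signal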
Hsp70 activator – Hsp70 transcriptional activation, primary screen | HeLa Hsp70 promoter luciferase reporter, luminescence; scaled: vehicle 0, proteasome-inhibitor control 100% | activation, % at 10 µM | hit rate 0.04% among 200,000;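 active = activation above the mean across all tested compounds plus 3 SD, cutoff set per campaign, cut at about 5.5% in these data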;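 also: 100% = MG132 at 30 µM as the positive control and 0% = DMSO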
zVAD death inh – blocks zVAD induced death of L929 cells. hit rate 0.38% among 220,000. L929 zVAD necroptosis rescue, ATP luminescence, 24 h; with zVAD 60 µM. viability rescue, % at 10 µM. AID 1377;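 active = activation, scaled between plate controls, above about 75%, limit read from the data; inactive = activation under that limit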;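 also: 0% = zVAD with DMSO and 100% = DMSO alone without zVAD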
The depositor's hits bear a star; / = no result shown. Only some compounds are listed: those with a hit (about 1.9% of all), similar ones and a draw of the others.

SMILES | TNF necrop inh | HSF-1 act | Hsp70 activator | zVAD death inh
CCCc1ccc(OCC(=O)NNC(=O)c2cccnc2)cc1 | 0 | -1 | 0 | 1
CC(C)(C)c1ccc(OCc2ccc(C(=O)N3CCOCC3)o2)cc1 | 2 | 58* | 0 | 49
CC1(C)CC(=O)C2=C(C1)c1c(ccc3ccccc13)NC2c1ccco1 (centres undefined) | -2 | 92* | 0 | 0
COc1ccc(C)cc1NC(=O)CNC(c1ccccc1)c1ccccc1 | / | 4 | / | /
O=C(CCC(=O)N1CCN(c2ccc(O)cc2)CC1)c1ccc(Br)cc1 | -8 | 91* | / | 0
CCOc1ccc(CN(C)C(=O)CNC(=O)C2CCCCC2)cc1OC | / | -18 | / | /
O=C(Nc1nccs1)c1ccc2c(=O)n3c(nc2c1)CCCCC3 | -2 | 19 | 0 | 28
N#C/C(=C\c1ccc([N+](=O)[O-])cc1)c1nc(C2CC2)cs1 | 1 | 57* | 0 | 1
C/C(NC(=O)c1ccccc1F)=C1\C(=O)C[C@@H]2[C@H]1C2(C)C | 1 | 51* | 0 | 4
COc1ccc(OC)c(/C=C/C(=O)Oc2ccc(C(C)=O)cc2)c1 | / | 4 | / | /
CN(C)c1ccc(NC(=O)Nc2csc3ccccc23)cc1 | 5 | -48 | / | 15
O=C1CNC(=S)N1Cc1ccc(Cl)cc1 | / | 6 | / | /
CCc1ccc(N2CC(C(=O)Nc3ccc(S(=O)(=O)N4CCOCC4)cc3)CC2=O)cc1 (centres undefined) | / | -6 | / | /
Cc1cc(=O)oc2cc(OCc3ccccc3)ccc12 | / | 58* | / | /
O=C(COc1cc(Cl)c(Cl)cc1Cl)Nc1cccc(O)c1 | -2 | 87* | / | 0
COc1ccc2c(c1)C(=O)/C(=C/C=C/c1ccccc1)CC2 | -1 | -11 | 0 | 0
COc1ccc(N(/N=C2\Sc3ccccc3C2=O)C(C)=O)cc1 | -7 | 60* | 0 | -1
O=C1CC(Sc2nnnn2-c2ccccc2)C(=O)N1c1cccc(Cl)c1 (centres undefined) | -8 | 11 | 0 | 0
Cc1noc(COc2ccccc2OCC(N)=O)n1 | / | 10 | / | /
Cc1nn(CC(=O)N2c3ccccc3NC(=O)C2(C)C)c(C)c1[N+](=O)[O-] | 12 | -2 | 0 | 1
CCN(CCO)c1nc(SC)nc2c1sc1nc(-c3ccco3)c3c(c12)CCC3 | -6 | 58* | 0 | -1
CC(Oc1ccc(Cl)cc1)c1ccc(C#N)c(=O)[nH]1 (centres undefined) | 0 | 23 | 0 | 6
CCCc1nc2ccc(NC(C)=O)cc2c(=O)n1Cc1ccc(Cl)cc1 | 0 | 60* | 0 | 0
COC(=O)c1ccc(CSc2nnnn2-c2ccc(C)cc2C)o1 | -4 | 71* | 0 | 0
COc1ccc(S(=O)(=O)N2CCC(C(=O)Oc3cccc(C)c3)CC2)cc1OC | / | -6 | / | /
SMILES | TNF necrop inh | HSF-1 act | Hsp70 activator | zVAD death inh
CC(C)c1ccc(/C=N/n2nnnc2Nc2ccccc2)cc1 | 0 | 55* | 0 | 0
O=C1c2cccc3c([N+](=O)[O-])ccc(c23)C(=O)N1O | / | 52* | / | /
CCN1CCSc2ccc(C(=O)NCc3cccc(Br)c3)cc21 | / | 121* | / | /
O=S(=O)(c1cc(Cl)ccc1Cl)N1CCN(c2ccccn2)CC1 | / | 28 | / | /
CN1N=C2c3ccccc3CCC2C1c1ccc(F)cc1 (centres undefined) | 1 | -21 | / | 0
Cc1cccn2c(CN3CCCC(c4ccccc4)C3)c(C(=O)N3CCOCC3)nc12 (centres undefined) | -1 | -41 | 0 | 0
c1cnc2c(OCc3nc4ccccc4[nH]3)cccc2c1 | 2 | 68* | 0 | 0
CC(=O)C(Sc1ccc2nnc(-c3ccc(F)cc3)n2n1)C(C)=O | 0 | 0 | 0 | 1
O=C(Nc1nc2ccccc2s1)c1cnccn1 | 0 | 22 | 0 | -1
Cc1cc(C(=O)Nc2ccc3c(c2)CCC3)ccc1[N+](=O)[O-] | / | 55* | / | /
CCC(=O)N1CCc2cc(S(=O)(=O)N3CCN(c4ccccc4Cl)CC3)ccc21 | / | -5 | / | /
CN(C)C(=O)c1ccc(NC(=O)CN2C(=O)NC3(CCCc4ccccc43)C2=O)cc1 (centres undefined) | / | -4 | / | /
Cc1ccc(-n2nc3c(=O)n(C(C)C(=O)NCc4ccccc4Cl)nc(C)c3c2C)cc1 (centres undefined) | / | 69* | / | /
Oc1ccc(/C=C/c2ccnc3ccccc23)cc1 | 1 | 69* | 0 | 2
CCOC(=O)C(CC)(CC)C(=O)/C=C/c1cccc(Br)c1 | 2 | 251* | 0 | 0
COc1ccc(-c2csc(-c3cccs3)n2)c(OC)c1 | 1 | 61* | 0 | 0
COc1cccc(C(=O)Oc2ccccc2/C=C\C(=O)c2cc3ccccc3o2)c1 | 0 | 131* | 0 | 2
CN(C(=O)COC(=O)c1ccc([N+](=O)[O-])cc1Cl)C1CCCCC1 | 1 | 2 | 0 | 2
Cc1occc1C(=O)Nc1cccc2ccccc12 | -2 | 73* | 0 | 0
CCNS(=O)(=O)c1ccc(CCC(=O)NCc2ccc3c(c2)OCO3)cc1 | / | 54* | / | /
Cc1ccccc1-c1nc2cc(NC(=O)C3CC3)ccc2o1 | / | 91* | / | /
COc1ccc(NC(=O)c2sccc2C)cn1 | 1 | 70* | 1 | 1
Cc1ccc(Oc2ccc(OCC(=O)NC3CCS(=O)(=O)C3)cc2)cc1 (centres undefined) | / | 53* | / | /
O=C(Nc1ccc2c(c1)CCC2)c1cccs1 | -2 | 55* | 0 | 3
O=c1[nH]c(CSc2ccccn2)nc2c1oc1ccccc12 | -1 | 108* | 0 | 9
SMILES | TNF necrop inh | HSF-1 act | Hsp70 activator | zVAD death inh
Cc1cc(C)cc(NC(=S)Nc2cccc3cnccc23)c1 | 0 | / | 0 | 1
COc1ccc(C(=O)NC(=S)Nc2cccc3ncccc23)cc1[N+](=O)[O-] | / | 11 | / | /
O=C(Nc1nccs1)c1ccc(S(=O)(=O)c2ccccc2)cc1 | 7 | 6 | 0 | 1
O=C1C=C(Nc2ccccc2)C(=O)c2ccccc21 | -3 | 96* | 0 | 5
Cc1ccc(C(=O)OCC(=O)N(C)C2CCS(=O)(=O)C2)cc1S(=O)(=O)N1CCCCC1 (centres undefined) | / | 4 | / | /
O=C(Nc1ccc2nsnc2c1)N1CCCCCC1 | 2 | 26 | 0 | -1
COc1ccc(NC(=S)N(Cc2ccc(N(C)C)cc2)Cc2ccco2)cc1 | 1 | 91* | 0 | 0
COc1cccc(CNc2ccc([N+](=O)[O-])cc2Cl)c1O | 3 | 97* | 0 | 0
